# High-throughput results from PubChem.
# STAT3 binder – STAT3 binders, primary screen, biochemical, small molecule microarray, single point, set 2 | AID 624138, 2012 | calls only | Signal transducer and activator of transcription 3 (Homo sapiens), P40763 | His-STAT3 binding, anti-His fluorescence | hit rate 0.2% among 17,000;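 active = compounds whose four printed spots each show fluorescence over background unusually high for their array block, chance value under 7%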
# NFkB binder – binders of NF-kB p50 subunit, primary screen, biochemical, small molecule microarray, anti-His fluorescence; anti-His fluorescence binding; calls only; Nuclear factor NF-kappa-B p105 subunit (Homo sapiens), P19838; hit rate 1.3% among 17,000;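 active = spot fluorescence over background significantly raised, with a chance value under 7% in all four replicate spots of the compound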;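 note: probe protein is his-tagged human p50 processed subunit at 1 µg/ml; raw spot fluorescence signals with no normalization applied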
# mut p53 SMM – binders of human mutant p53, primary screen, biochemical, small molecule microarray, anti-GST fluorescence; small molecule microarray binding; calls only; hit rate 0.4% among 17,000;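 active = compounds whose four printed spots each glow above background more than chance allows, each with a p-value under 7%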
# c-Myc SMM – binders of human c-Myc, primary screen, biochemical, small molecule microarray, anti-His fluorescence; AID 624141, 2012; His-c-Myc binding; calls only; Myc proto-oncogene protein (Homo sapiens), P01106; hit rate 1.5% among 17,000;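 active = spot fluorescence over background with P-value below 7% in all four replicate spots, showing protein binding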;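 note: score is binary with 100 for all four spots passing and 0 otherwise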
# Target sequence (P01106 whole entry, looked up): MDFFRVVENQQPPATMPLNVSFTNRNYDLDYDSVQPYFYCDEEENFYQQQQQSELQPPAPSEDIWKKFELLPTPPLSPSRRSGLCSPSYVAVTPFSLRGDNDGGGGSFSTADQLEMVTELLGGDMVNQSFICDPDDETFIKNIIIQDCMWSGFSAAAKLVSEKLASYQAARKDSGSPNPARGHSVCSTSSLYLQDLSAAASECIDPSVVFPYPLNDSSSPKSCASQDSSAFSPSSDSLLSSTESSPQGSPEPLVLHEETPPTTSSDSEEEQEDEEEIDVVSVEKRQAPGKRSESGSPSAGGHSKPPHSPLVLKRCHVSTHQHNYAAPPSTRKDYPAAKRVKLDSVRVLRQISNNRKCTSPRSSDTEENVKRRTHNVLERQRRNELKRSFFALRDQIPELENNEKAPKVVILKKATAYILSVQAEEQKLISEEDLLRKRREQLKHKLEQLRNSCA
# Numbers without * were called inactive; i = inactive; x = no result given; + = active, no number. This is a sample that favours compounds with a hit; in the whole collection about 2.4% have one here.
SMILES,STAT3 binder,NFkB binder,mut p53 SMM,c-Myc SMM
C[C@@H]1CCCCO[C@@H](CN(C)Cc2ccc(C(=O)O)cc2)[C@H](C)CN([C@H](C)CO)C(=O)c2cc(NC(=O)Nc3ccc(C(F)(F)F)cc3)ccc2O1,i,+,i,i
O=C1N(Cc2ccccc2)Cc2ccccc2C[C@@]12N=C(c1ccc(OCCCO)cc1)O[C@H]2c1ccccc1,i,+,+,i
CO[C@H]1/C=C\O[C@@]2(C)Oc3c(C)c(O)c4c(O)c(c(/C=N\N5CCN(C)CC5)c(O)c4c3C2=O)NC(=O)/C(C)=C\C=C/C(C)[C@H](O)[C@@H](C)[C@@H](O)[C@@H](C)[C@@H](OC(C)=O)[C@@H]1C (stereo not given in full),i,+,i,i
CC(C)NC(=O)N(C)C[C@H]1OCCCC[C@H](C)Oc2ccc(NC(=O)Nc3ccc(C(F)(F)F)cc3)cc2C(=O)N([C@H](C)CO)C[C@H]1C,i,+,i,i
O=C(COc1ccc(Br)cc1)NCCN1CCOCC1,i,i,i,i
C[C@@H]1CCCCO[C@H](CN(C)C(=O)CCC(F)(F)F)[C@@H](C)CN([C@@H](C)CO)C(=O)c2cc(NC(=O)CCC(F)(F)F)ccc2O1,i,i,i,i
C[C@H](CO)N1C[C@H](C)[C@H](CN(C)S(=O)(=O)c2ccccc2)Oc2ncc(C#Cc3ccc(C(F)(F)F)cc3)cc2C1=O,i,i,i,+
C[C@@H]1CN([C@@H](C)CO)C(=O)c2cc(NC(=O)Nc3cccc4ccccc34)ccc2O[C@@H](C)CCCCO[C@@H]1CN(C)C,i,i,i,i
N#Cc1c(C(F)(F)F)cc(-c2ccc(Br)cc2)nc1SCCC(=O)O,i,+,i,+
C[C@@H]1CN([C@H](C)CO)C(=O)c2cc(NC(=O)Nc3ccc4c(c3)OCO4)ccc2O[C@H]1CN(C)CC1CCCCC1,i,i,i,i
C[C@H](CO)N1C[C@H](C)[C@H](CN(C)Cc2ccccc2)Oc2ccc(NS(=O)(=O)c3cccs3)cc2CC1=O,i,i,i,i
C[C@@H]1CCCCO[C@@H](CN(C)C(=O)Nc2ccccc2)[C@H](C)CN([C@@H](C)CO)C(=O)c2cc(NC(=O)C3CCCCC3)ccc2O1,i,+,+,+
CNC[C@@H]1Oc2ccc(NC(=O)C3CC3)cc2C(=O)N([C@H](C)CO)C[C@H]1C,i,+,i,+
COc1ccc(C#Cc2ccc3c(c2)[C@]2(C(=O)N3)[C@H](C(=O)Nc3nc4ccccc4s3)[C@H]3C(=O)O[C@H](c4ccccc4)[C@H](c4ccccc4)N3[C@@H]2c2ccc(OCCO)cc2)cc1,i,i,i,i
O=C(CSc1ccc([N+](=O)[O-])cn1)N1CCc2ccccc21,i,i,i,i
CC1CC[C@@]2(OC1)O[C@H]1CC3C4CC=C5C[C@@H](O[C@@H]6O[C@H](CO)[C@@H](O)[C@H](O)[C@H]6O)CC[C@]5(C)C4CC[C@]3(C)[C@@]1(O)[C@@H]2C (stereo not given in full),i,+,i,i
C[C@H](CO)N1C[C@H](C)[C@@H](CN(C)S(C)(=O)=O)OCCCC[C@H](C)Oc2ccc(NC(=O)c3ccncc3)cc2C1=O,i,i,i,i
c1ccc(Cn2ccnc2SCc2nnc(-c3ccccc3)o2)cc1,i,i,+,+
C[C@H](CO)N1C[C@H](C)[C@@H](CN(C)C(=O)CCC(F)(F)F)OCCCC[C@H](C)Oc2ccc(NC(=O)CCC(F)(F)F)cc2C1=O,i,i,i,i
C=C1CC[C@@]2(OC1)O[C@H]1CC3[C@@H]4CC=C5C[C@H](O[C@@H]6OC[C@H](O)[C@H](O)[C@H]6O[C@@H]6O[C@@H](C)[C@H](O)[C@@H](O)[C@H]6O)C[C@@H](O)[C@]5(C)C4CC[C@]3(C)[C@H]1[C@@H]2C (stereo not given in full),i,+,i,+
C[C@@H]1CCCCO[C@@H](CN(C)C(=O)CCC(F)(F)F)[C@H](C)CN([C@@H](C)CO)C(=O)c2cc(NC(=O)CCC(F)(F)F)ccc2O1,i,+,i,+
C[C@H]1CCCCO[C@@H](CN(C)C)[C@@H](C)CN([C@@H](C)CO)C(=O)c2cc(NC(=O)Nc3cccc4ccccc34)ccc2O1,i,i,i,i
Cc1ccc([N+](=O)[O-])cc1NC(=O)CCN1C(=O)c2ccccc2C1=O,i,i,i,i
C[C@@H]1CN([C@H](C)CO)C(=O)c2cc(NS(=O)(=O)c3cccs3)ccc2O[C@@H](C)CCCCO[C@H]1CN(C)S(=O)(=O)c1cccs1,i,i,i,i
C[C@@H]1CCCCO[C@@H](CN(C)C(=O)CCC(F)(F)F)[C@H](C)CN([C@@H](C)CO)C(=O)c2cc(NC(=O)Cc3ccccc3)ccc2O1,i,i,i,i
SMILES,STAT3 binder,NFkB binder,mut p53 SMM,c-Myc SMM
C[C@H]1CCCCO[C@H](CN(C)C(=O)CCC(F)(F)F)[C@@H](C)CN([C@@H](C)CO)C(=O)c2cc(NC(=O)c3ccncc3)ccc2O1,i,i,i,i
CCOc1cc(/C=C(/C#N)C(N)=O)cc(CSc2ccccc2)c1O,i,i,i,i
COc1ccc(S(=O)(=O)N(C)CCc2ccccn2)cc1,+,+,i,+
C[C@H](CO)N1C[C@H](C)[C@H](CN(C)C(=O)C2CCCCC2)OCCCC[C@H](C)Oc2ccc(NS(=O)(=O)c3cccs3)cc2C1=O,+,i,i,i
O=[N+]([O-])c1ccc(NCCNCCO)cc1,i,i,+,i
CSCC(NS(=O)(=O)c1ccc(Br)cc1)C(=O)O (stereo not given),i,+,i,+
Cc1sc2ncnc(SCC(=O)Nc3cc(C(F)(F)F)ccc3Cl)c2c1C,i,i,i,i
CCc1ccc(S(=O)(=O)NCC(=O)O)cc1,i,+,i,+
CCn1nccc1C(=O)Nc1nc2ccccc2n1CCN1CCCCC1,i,i,i,+
